# Measurements: the supplement of paper PMC9135407
# “And” between values parts separate entries of the source, which are not always exact repeats. Identical values can stand only once. Counter-ions that a name gives are not always drawn. The campaign covered roughly 5,800 compounds. About 620 (11%) showed activity.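 Rule for the calls: active = score above a cut-off or among the top three wells of a plate; in these data no inactive exceeds 0.85.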 For the sample, actives were picked, then their nearest neighbours and some compounds at random.
# Tested on: primary human hepatic stellate cells (donor 1)
# Experiment: scaled lipid accumulation score (0 = DMSO-like, 1 = nortriptyline-like); higher = stronger HSC inactivation (lipid re-accumulation), active = hit call of the paper
# Conditions: 48 h
# [1] = library stock concentration: 80 uM
# [2] = library stock concentration: 400 uM
# [3] = library stock concentration: 2 mM
# [4] = library stock concentration: 3.33 mM
# [5] = library stock concentration: 10 mM
# [6] = library stock concentration: 1 mM
compound,measurement,setting,value
CC(=O)Nc1cccc(-n2c(=O)n(C3CC3)c(=O)c3c(Nc4ccc(I)cc4F)n(C)c(=O)c(C)c32)c1,scaled lipid accumulation score,[1],≤ -0.009 (inactive)
same,scaled lipid accumulation score,[2],≤ -0.003 (inactive)
same,scaled lipid accumulation score,[3],0.049 (inactive)
same,scaled lipid accumulation score,[4],≤ 0 (inactive)
same,scaled lipid accumulation score,[5],≤ 0 (inactive) and 0.058 (inactive)
O=C(N/N=C/c1ccc(O)c(O)c1)c1cc2ccccc2cc1O [Dynasore],scaled lipid accumulation score,[4],≤ -0.009 (inactive)
same,scaled lipid accumulation score,[5],0.182 (inactive)
"CN=C(N)NCCC[C@H](N)C(=O)O [L-Ornithine, N5-[imino(methylamino)methyl]-[CAS]]",scaled lipid accumulation score,[5],≤ 0 (inactive)
O=C(O[C@H]1[C@H](Oc2ccccc2COC(=O)C2(O)C=CCCC2=O)O[C@H](CO)[C@@H](O)[C@@H]1O)c1ccccc1 (stereo not given in full),scaled lipid accumulation score,[5],≤ 0 (inactive)
COc1cccc(OC)c1OCCNCC1COc2ccccc2O1 (stereo not given) [WB 4101 hydrochloride],scaled lipid accumulation score,[5],0.337 (inactive)
COc1cccc(OC)c1OCCNCC1COc2ccccc2O1 (stereo not given) [WB-4101 hydrochloride],scaled lipid accumulation score,[5],0.182 (inactive)
CCCCC[C@@H](O)/C=C/[C@H]1[C@H](C/C=C\CCCC(=O)O)[C@H](O)C[C@@H]1O [ent-Prostaglandin F2.alpha.],scaled lipid accumulation score,[6],≤ 0 (inactive)
CCOC(=O)/C=C/[C@H](CC(C)C)NC(=O)[C@H](CO)NC(=O)[C@@H](NC(=O)c1cccc(O)c1C)C(C)C,scaled lipid accumulation score,[6],≤ 0 (inactive)
C[C@@H]1C(=O)NC2=Nc3cccc(Cl)c3CN21 [Quazinone],scaled lipid accumulation score,[5],≤ 0 (inactive)
N=C1C=CC(=C(c2ccc(N)cc2)c2ccc(N)cc2)C=C1 [Pararosaniline pamoate],scaled lipid accumulation score,library stock concentration: 3 mM,0.375 (inactive)
same,scaled lipid accumulation score,[5],0.435 (inactive)
C=CC(=O)Nc1cccc(Nc2nc(NC3CCC(N(C)C)CC3)nc3c2ncn3C(C)C)c1 (stereo not given),scaled lipid accumulation score,[1],≤ 0 (inactive)
same,scaled lipid accumulation score,[2],≤ 0 (inactive)
same,scaled lipid accumulation score,[3],≤ 0 (inactive)
same,scaled lipid accumulation score,[5],0.782 (inactive)
CCCCC[C@H](O)/C=C/[C@H]1C=CC(=O)[C@@H]1CCCCCCC(=O)OCC [Prostaglandin A1 ethyl ester],scaled lipid accumulation score,[6],≤ 0 (inactive)
NC(N)=O,scaled lipid accumulation score,[5],≤ 0 (inactive)
same,scaled lipid accumulation score,library stock concentration: 33.3 mM,≤ 0 (inactive)
CC/C=C\C/C=C\C/C=C\C/C=C\CCCCC(=O)O [Stearidonic Acid],scaled lipid accumulation score,[6],≤ 0 (inactive)
C=C1C[C@H](O)[C@H](C/C=C\CCCC(=O)O)[C@H]1/C=C/C(=O)CCCCC [11-deoxy-11-methylene-15-keto Prostaglandin D2],scaled lipid accumulation score,[6],≤ 0 (inactive)
COc1cc(N2CCC(N3CCN(C)CC3)CC2)ccc1Nc1ncc(Cl)c(-c2c[nH]c3ccccc23)n1 [listing 1 of 2 here],scaled lipid accumulation score,[1],0.057 (inactive)
same,scaled lipid accumulation score,[2],0.358 (inactive)
COc1cc(C(=O)N2CCC(N3CCN(C)CC3)CC2)ccc1Nc1ncc2c(n1)N(C)c1ccccc1C(=O)N2C [listing 1 of 2 here],scaled lipid accumulation score,[1],≤ 0 (inactive)
same,scaled lipid accumulation score,[2],0.015 (inactive)
same,scaled lipid accumulation score,[3],0.329 (inactive)
COc1cc(C(=O)N2CCC(N3CCN(C)CC3)CC2)ccc1Nc1ncc2c(n1)N(C)c1ccccc1C(=O)N2C [listing 2 of 2 here],scaled lipid accumulation score,[5],0.929 (active)
COc1cc(N2CCN(C)CC2)ccc1Nc1ncc2c(n1)N(C)c1ccccc1C(=O)N2C,scaled lipid accumulation score,[1],0.087 (inactive)
same,scaled lipid accumulation score,[2],0.062 (inactive)
same,scaled lipid accumulation score,[3],0.241 (inactive)
same,scaled lipid accumulation score,[5],0.703 (inactive)
COc1cc(N2CCC(N3CCN(C)CC3)CC2)ccc1Nc1ncc(Cl)c(-c2c[nH]c3ccccc23)n1 [listing 2 of 2 here],scaled lipid accumulation score,[3],0.981 (active)
same,scaled lipid accumulation score,[5],0.967 (active)
COc1cc(N2CCC(N)CC2)ccc1Nc1ncc(Cl)c(-c2c[nH]c3ccccc23)n1,scaled lipid accumulation score,[4],0.146 (inactive)
same,scaled lipid accumulation score,[5],0.238 (inactive)
CCCCCCCCCCCCCCC(F)C(=O)O (stereo not given) [2-Fluoropalmitic Acid],scaled lipid accumulation score,[6],≤ 0 (inactive)
CCCCCCCCCCCCCCC(F)C(=O)O (stereo not given) [2-Fluoropalmitic acid],scaled lipid accumulation score,[6],≤ -0.021 (inactive)
CCCCCC(=O)/C=C/[C@H]1[C@H](O)CC(=O)[C@@H]1C/C=C\CCCC(=O)O [15-keto Prostaglandin E2],scaled lipid accumulation score,[6],≤ 0 (inactive)
CO[C@@H]1[C@@H](O[C@@H]2O[C@H](C)[C@@H](O[C@H]3C[C@@](C)(O)[C@@H](OC(=O)CC(C)C)[C@H](C)O3)[C@H](N(C)C)[C@H]2O)[C@@H](CC=O)C[C@@H](C)[C@@H](O)/C=C/C=C/C[C@@H](C)OC(=O)C[C@H]1O,scaled lipid accumulation score,[5],0.014 (inactive)
CCCCCC(O)C=CC1C(O)CC(O)C1CCCCCCC(=O)O (stereo not given) [Prostaglandin  F1a],scaled lipid accumulation score,[6],≤ -0.021 (inactive)
COc1cc(/C=C(\C#N)C(=O)Nc2nnc(C(F)(F)F)s2)ccc1OCc1ccc(C(F)(F)F)cc1C(F)(F)F,scaled lipid accumulation score,[5],≤ 0 (inactive)
O=c1cc(-c2ccc(O)cc2)oc2c([C@@H]3O[C@H](CO)[C@@H](O)[C@H](O)[C@H]3O)c(O)cc(O)c12 [Vitexin],scaled lipid accumulation score,,≤ 0 (inactive)
CN(C)c1ccc2nc3ccc(=[N+](C)C)cc-3sc2c1 [Methylene blue],scaled lipid accumulation score,library stock concentration: 5.9 mM,0.252 (inactive)
CCCCCCCC/C=C\CCCCCCCC(=O)c1nc2ncccc2o1 [Oleoyl Oxazolopyridine],scaled lipid accumulation score,[6],0.017 (inactive)
CC(C)=CCC1=C(O)C(=O)c2ccccc2C1=O [Lapachol],scaled lipid accumulation score,[5],≤ 0 (inactive)
O=C1c2ccccc2C(=O)c2c1ccc(O)c2O [Alizarin],scaled lipid accumulation score,[4],≤ 0 (inactive)
same,scaled lipid accumulation score,[5],≤ 0 (inactive)
CC1(C)C(=O)N=C2C1=C(O)C(=O)c1ccccc12,scaled lipid accumulation score,[5],0.923 (active)
CC1(C)C=C(CN2C/C(=C\c3ccc(F)cc3)C(=O)/C(=C/c3ccc(F)cc3)C2)C(C)(C)N1O,scaled lipid accumulation score,[4],0.264 (inactive)
same,scaled lipid accumulation score,[5],0.694 (inactive)
Cc1ccc(/C=C2\CNC/C(=C\c3ccc(C)cc3)C2=O)cc1.Cl,scaled lipid accumulation score,[5],1.43 (active)
COc1ccc(/C=C2\COc3ccc(C)cc3C2=O)cc1O,scaled lipid accumulation score,[5],0.275 (inactive)
CN(C)CCSSCCNC(=O)C1CCN(C(=O)CSc2ccc(Cl)cc2)CC1,scaled lipid accumulation score,[4],≤ -0.009 (inactive)
same,scaled lipid accumulation score,[5],≤ 0 (inactive)
CCCCC[C@H](O)/C=C/[C@@H]1[C@@H](C/C=C\CCCC(=O)NCCO)[C@@H](O)C[C@@H]1O [11.beta.-Prostaglandin F2.alpha. Ethanolamide],scaled lipid accumulation score,[6],≤ 0 (inactive)
CCCCC/C=C\C/C=C\C/C=C\C=C\[C@@H](O)CCCC(=O)O,scaled lipid accumulation score,library stock concentration: 100 uM,≤ -0.021 (inactive)
CN(C)CCOc1cc(-c2cn[nH]c2)ccc1NC(=O)C1COc2ccccc2O1 (stereo not given) [listing 1 of 2 here],scaled lipid accumulation score,[2],≤ -0.005 (inactive)
same,scaled lipid accumulation score,[3],0.383 (inactive)
O=C(Nc1ccc(-c2cn[nH]c2)cc1)C1COc2ccccc2O1 (stereo not given) [Rho Kinase Inhibitor V],scaled lipid accumulation score,[4],≤ 0 (inactive)
CN(C)CCOc1cc(-c2cn[nH]c2)ccc1NC(=O)C1COc2ccccc2O1 (stereo not given) [listing 2 of 2 here],scaled lipid accumulation score,[5],1.08 (active)
CCCCCCCCCCCCCCCCCC=CC(=O)O [.DELTA.2-cis Eicosenoic Acid],scaled lipid accumulation score,[6],0.011 (inactive)
CCCCC/C=C\C/C=C\CC/C=C\CCCC(=O)OCC [Pinolenic Acid ethyl ester],scaled lipid accumulation score,[6],≤ 0 (inactive)
CC[C@]1(O)C[C@H]2CN(CCc3c([nH]c4ccccc34)[C@@](C(=O)OC)(c3cc4c(cc3OC)N(C)[C@H]3[C@@](O)(C(N)=O)[C@H](O)[C@]5(CC)C=CCN6CC[C@]43[C@@H]65)C2)C1.O=S(=O)(O)O,scaled lipid accumulation score,library stock concentration: 9.7 mM,1.52 (active)
CCCCC[C@H](O)/C=C/[C@@H]1[C@H]2C/C(=C/CCCC(=O)O)C[C@H]2C[C@H]1O [Carbacyclin],scaled lipid accumulation score,[6],≤ -0.021 (inactive)
N=C(N)c1ccc(N2CCN(C3CCN(CC(=O)O)CC3)CC2)cc1,scaled lipid accumulation score,[5],≤ -0.006 (inactive)
CCCCCCCCCCCCC/C=C/[C@@H](O)[C@H](CO)NC(=O)CCCCC [C-6 Ceramide],scaled lipid accumulation score,[6],≤ 0 (inactive)
CCCCC/C=C\C/C=C\C/C=C\C/C=C\CCCCN1C(=O)C=CC1=O [N-Arachidonyl Maleimide],scaled lipid accumulation score,[6],≤ 0 (inactive)
CCCCC[C@H](O)CC(=O)CCc1ccc(O)c(OC)c1 [6-Gingerol],scaled lipid accumulation score,library stock concentration: 17 mM,≤ -0.014 (inactive)
Cc1c(-c2cnccn2)ssc1=S [Oltipraz],scaled lipid accumulation score,library stock concentration: 8.8 mM,0.01 (inactive)
N[C@H](CO)C(=O)O [D-Serine],scaled lipid accumulation score,[5],≤ 0 (inactive)
C(=C(/CC1)\CCN1C)(/c2c3cccc2)\c4c(cccc4)C=C3.Cl [Cyproheptadine hydrochloride],scaled lipid accumulation score,[5],0.933 (active)
CN1CCC(=C2c3ccccc3C=Cc3ccccc32)CC1 [Cyproheptadine HCl],scaled lipid accumulation score,[4],0.629 (inactive)
same,scaled lipid accumulation score,[5],0.63 (inactive)
CN1CCC(=C2c3ccccc3C=Cc3ccccc32)CC1 [Cyproheptadine],scaled lipid accumulation score,library stock concentration: 7 mM,0.351 (inactive)
CN1CCC(=C2c3ccccc3C=Cc3ccccc32)CC1 [Cyproheptadine hydrochloride],scaled lipid accumulation score,library stock concentration: 6.2 mM,0.686 (inactive)
Cl.C(=C(\CCN(C)C1)/C1)(/c2c(cccc2)C=C3)\c4c3cccc4 [Cyproheptadine hydrochloride],scaled lipid accumulation score,,0.968 (active)
CN1CCC(=C2c3ccccc3Sc3ccccc32)CC1 [Pimethixene maleate],scaled lipid accumulation score,,0.65 (inactive)
same,scaled lipid accumulation score,[5],0.656 (inactive)
CN1CCC(=C2c3ccccc3CCc3cccnc32)CC1 [Azatadine dimaleate],scaled lipid accumulation score,[4],0.004 (inactive)
same,scaled lipid accumulation score,[5],0.221 (inactive)
Cl[H].CN1CC\C(=C(/c2c(cccc2)C=C3)\c(cccc4)c34)\CC1 [Cyproheptadine hydrochloride],scaled lipid accumulation score,[5],1.04 (active)
CN1CCC(=C2c3ccccc3CCc3cccnc32)CC1,scaled lipid accumulation score,[5],0.464 (inactive)
CN1CCC(=C2c3ccccc3C=Cc3ccccc32)CC1,scaled lipid accumulation score,[5],1.32 (active)
C#C[C@]1(OC(C)=O)CC[C@H]2[C@@H]3CCC4=CC(=NO)CC[C@@H]4[C@H]3CC[C@@]21CC (mixture of isomers) [Norgestimate],scaled lipid accumulation score,library stock concentration: 5.4 mM,≤ 0 (inactive)
CC1COCCN1c1cc(C2(S(C)(=O)=O)CC2)nc(-c2cccc3[nH]ccc23)n1 (stereo not given),scaled lipid accumulation score,[4],≤ 0 (inactive)
same,scaled lipid accumulation score,[5],≤ -0.001 (inactive)
